Assay outcomes (PubChem)
This is one part of a sample in which hits are shown more often than they occur.
RT RNaseH block: inhibitors of HIV-1 reverse transcriptase RNase H | P04585 | RT-RNase H RNA/DNA duplex cleavage, fluorescence | inhibition, % at 10 µM | 1.9% of 65,000 active | AID 565; in the data active = inhibition above about 50%
* marks the source's active call; other numbers are inactive results.

SMILES	RT RNaseH block
Cc1c(CNC(=O)c2nn3c(c2Cl)NC(c2ccccc2)CC3C(F)(F)F)cnn1C (centres undefined)	2
O=C(NCc1ccco1)c1ccc2c(=O)n(CCC3=CCCCC3)c(=O)[nH]c2c1	52*
CCOC(=O)c1c(C)oc2c1c(C(c1cccnc1)N1CCN(C)CC1)c(O)c1ccccc12 (centres undefined)	60*
CCCn1c(N2CCN(CC(=O)c3c[nH]c4ccccc34)CC2)nc2c1c(=O)[nH]c(=O)n2C	-1
Cc1cc(C)n(-c2ccc(C(=O)OCC(=O)N(CC(C)C)C3CCS(=O)(=O)C3)cc2)n1 (centres undefined)	-9
COc1ccc(-c2c(C)oc3cc(O)cc(O)c3c2=O)cc1OC	-15
COC(=O)C1CCN(C(=O)C2CCCCC2)CC1	-5
CN1C(=O)c2c(sc3c2CCCC3)NC1c1ccccc1O (centres undefined)	52*
CCCCCCn1c(=O)c(C(=O)Nc2ccncc2)c(O)c2ccccc21	69*
S=P(c1ccc(N2CCOCC2)cc1N1CCOCC1)(N1CCOCC1)N1CCOCC1	88*
N#Cc1nc(-c2ccco2)oc1NCCCn1ccnc1	-2
COC(=O)c1ccccc1NC(=O)c1ccccc1N(C)S(C)(=O)=O	-17
CCOc1ccc(C2C(C#N)=C(N)N3C(=C2C#N)Sc2ccccc23)cc1 (centres undefined)	72*
Cc1ccc2[nH]c3c(c2c1)CN(C(=O)CN1CCN(c2ccccc2F)CC1)CC3	10
O=C(CSc1ncn(-c2ccccc2)n1)Nc1ccc(Br)cn1	55*
CCOC(=O)CSc1nnc(CNC(=O)c2ccc(OC)c(OC)c2)n1C	1
O=C(CC1(O)C(=O)Nc2cc(Cl)cc(Cl)c21)c1ccccc1O (centres undefined)	-19
Nc1ncnc2nc(SCc3ccccc3)[nH]c12	-4
COc1ccc(-c2nn3c(C4CCCCC4)nnc3s2)cc1OC	37
O=C(CN1CCOCC1)N1CCN(C(=O)CN2CCOCC2)CC1	-7
O=C(CSc1ncn(-c2ccccc2)n1)Nc1ccc2c(c1)OCCO2	-11
COc1ccc(C2=NCC(CSc3nnc(-c4ccc5c(c4)OCO5)o3)S2)cc1 (centres undefined)	-23
Cn1c(=O)c(C(=O)Nc2cccnc2)c(O)c2ccccc21	-13
O=C1C2CC=CCC2C(=O)N1c1ccc(Cc2ccncc2)cc1 (centres undefined)	-3
CCOCCn1c(CN(Cc2ccccc2)Cc2ccccc2)nc2c1c(=O)n(C)c(=O)n2C	1
SMILES	RT RNaseH block
O=c1oc2ccccc2c(O)c1CN1CCCCC1	1
CCn1c(=O)c(C2=NS(=O)(=O)c3ccccc3N2)c(O)c2ccccc21	3
CCCc1nc2ccccc2c(=O)n1/N=C/c1c(C)[nH]n(-c2ccc(C)cc2)c1=O	13
CCCCN(C)C(=O)c1coc(=O)c2ccccc12	-6
O=C(NCC12CC3CC(CC(C3)C1)C2)c1cc2n(n1)C(C(F)(F)F)CC(c1ccco1)N2 (centres undefined)	11
CCn1c(N)c(C(=O)NC2CCCCC2)sc1=S	-25
COC(=O)[C@H](CCSC)NC(=O)NCc1ccc(S(N)(=O)=O)cc1	-2
COC(=O)c1nn2c(C(F)(F)F)cc(-c3ccc(Br)o3)nc2c1Br	64*
CCOc1cccc(N2C(=O)CC(NCc3ccc(S(N)(=O)=O)cc3)C2=O)c1 (centres undefined)	8
CCn1ncc(C2=NOC(C(=O)NCc3ccc(Cl)cc3)C2)c1C (centres undefined)	-9
O=S(=O)(CCOc1ccccc1)c1nc2ccccc2[nH]1	-2
Cc1ccc(C(=O)CCNc2ccc(F)c(Cl)c2)o1	-20
Cc1nnc(NC(=O)c2ccc(-c3cccc(C(F)(F)F)c3)o2)s1	57*
CCOc1ccc(OCC(=O)Nc2ccc(S(=O)(=O)Nc3cc(C)nc(C)n3)cc2)cc1	52*
COc1ccccc1/C=c1\sc2nc(-c3cccs3)nn2c1=O	9
O=C(Nc1ccncc1)c1c(O)c2ccccc2n(Cc2ccccc2)c1=O	4
COc1ccc(-c2nnc(SCc3nnc(-c4ccc(Cl)cc4)o3)n2-c2ccccc2)cc1	-1
CCc1nnc(NC(=O)c2ccc(S(=O)(=O)N(CC)Cc3ccccc3)cc2)o1	22
CC1=C(C(=O)N(C)C)C(c2cccc(Cl)c2)NC(=O)N1 (centres undefined)	-4
CCN1C(=O)Cc2cc(S(=O)(=O)N3CCOCC3)ccc21	-2
NC(=O)CSc1nc(-c2ccccc2Cl)ns1	-11
CCN1CCN(C(=O)c2ccc3c(=O)n(CCC4=CCCCC4)c(=O)[nH]c3c2)CC1	-26
COc1ccc(OC)c(N2C(=O)CC(C(C)c3ccccc3)C2=O)c1 (centres undefined)	7
O=S(=O)(NCc1cn2ccsc2n1)c1ccc2c(c1)OCCO2	-3
CC1CCN(S(=O)(=O)c2ccc(NC(=O)CN3CCN(C)CC3)cc2)CC1	0
O=C(CCS(=O)(=O)Cc1ccccc1)Nc1nc2c(s1)CCCC2	-18
COC(=O)c1cc2nc(-c3ccc(OC)cc3)cc(C(F)(F)F)n2n1	4
CCOC(=O)c1cnc(SCC(=O)Nc2ccc(NC(=O)CC)c(OC)c2)nc1N	-10
